D1 agonist: agonists of human D1 dopamine receptor | P21728 | AID 504660 | HEK293 T-REx D1 cells, calcium flux, agonist mode | actives 1% (n = 360,000) | activation, % at 2 µM
Target sequence (P21728 whole entry, looked up): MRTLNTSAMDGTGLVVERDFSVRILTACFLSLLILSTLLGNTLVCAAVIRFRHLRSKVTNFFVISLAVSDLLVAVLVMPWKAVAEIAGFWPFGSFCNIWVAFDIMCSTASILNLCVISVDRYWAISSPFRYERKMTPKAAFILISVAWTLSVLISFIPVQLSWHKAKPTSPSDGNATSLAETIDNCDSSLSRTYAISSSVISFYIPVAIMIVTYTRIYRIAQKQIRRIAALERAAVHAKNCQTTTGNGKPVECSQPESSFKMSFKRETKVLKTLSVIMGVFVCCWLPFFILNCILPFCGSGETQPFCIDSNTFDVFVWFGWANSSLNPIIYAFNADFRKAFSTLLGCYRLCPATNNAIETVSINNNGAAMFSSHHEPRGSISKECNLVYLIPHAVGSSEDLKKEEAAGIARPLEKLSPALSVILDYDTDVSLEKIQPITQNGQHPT
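Agonism was scored from calcium flux recorded over 180 s (1 read/s) after pintool compound addition, following a 10-cycle baseline. Cells were inducible force-coupled HEK293 TREx D1, plated overnight at 30 C and loaded with no-wash calcium dye.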
TRHR enhancer: allosterically enhances the human TRH receptor; actives 0.66% (n = 360,000); enhancement, % at 2 µM; TRHR cells, fluo-8 calcium fluorescence, EC20 TRH enhancement; in the data active means enhancement above about 30%
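Enhancer read-out: after compound pinning and an initial kinetic agonist-mode read, an EC20 of TRH (10 nM final) was injected and fluo-8 calcium signal (Ex 480/Em 530) followed at 1 s/cycle for 100 cycles in TRHR-expressing cells.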
D1 potentiator: potentiators of human D1 dopamine receptor; AID 504651; actives 0.036% (n = 360,000); potentiation, % at 10 µM; HEK293 TREx D1 cells, calcium flux, dopamine EC20 potentiation; in the data active means potentiation above about 30%
D1 antag: antagonists of human D1 dopamine receptor. P21728. HEK293 TREx D1 cells, calcium flux, dopamine EC80; hits give low values. activity change, negative = inhibition, % at 10 µM. actives 3.2% (n = 360,000). AID 504652; in the data active means activity change below about -30%
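Inducible Hek293 Trex D1 cells (tetracycline, overnight, 30 C). Calcium dye 30–90 min RT. Antagonist mode: EC80 dopamine added after 180 s compound read.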
TRHR ag: activates the human TRH receptor; P34981; TRHR cells, calcium flux fluo-8, FDSS agonist mode; activation, % at 2 µM; actives 0.18% (n = 360,000); AID 493084
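TRHR-expressing cells loaded with fluo-8 calcium dye; 23 nL library compound pin-transferred, kinetic FDSS fluorescence (Ex 480/Em 530) recorded about 180 s for agonist-induced calcium release, before a 10 nM TRH EC20 addition for potentiator mode.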
Each line names hits and unclear results; the compound was inactive in the other large screens; ! = not active in a repeat. Sampled rows, rich in hits. Any-hit rate of the full collection: about 4.6%. Unless noted, no stated cut-off is given here; in the data, active means activation above about 30%; inactive means the rest.

C/C(=N\NC(=O)C(O)c1ccccc1)c1ccc(Br)s1 (stereo unspecified)	TRHR enhancer 38
CC(=O)c1ccc(OC2OCCOC2Oc2ccc(C(C)=O)cc2)cc1 (stereo unspecified)	D1 antag -39
Cc1ccc(C)c(NC(=O)CSc2nc3ccccc3nc2N2CCOCC2)c1	D1 antag -46!
O=C(NCc1ccc2c(c1)OCO2)c1cc(COc2c(F)cccc2F)on1	none
Clc1cccc2c1CCN(Cc1nc(-c3cnccn3)no1)C2	D1 antag -90
Cn1c(=O)cc(OCC(=O)N2CCN(c3cccc(C(F)(F)F)c3)CC2)c2ccccc21	none
COc1cccc(N2CC(NS(=O)(=O)c3ccc4ccccc4c3)CC2=O)c1 (stereo unspecified)	D1 agonist 31
CCn1c(=O)cc(N2CCC3(CC2)OCCO3)[nH]c1=O	D1 antag -60
COc1ccc(CCN(C)CC(O)COc2c(C)ccc(C)c2C)cc1OC (stereo unspecified)	D1 agonist 34
CNS(=O)(=O)c1ccc(NC(=O)Nc2cccc(F)c2)cc1	D1 antag -50
S=C(c1ccc(-c2ccccc2)cc1)N1CCOCC1	TRHR enhancer 34
CC1CCCN(C(=O)c2ccc(NS(=O)(=O)c3cccc([N+](=O)[O-])c3)cc2)C1 (stereo unspecified)	none
O=C(COC(=O)CCNS(=O)(=O)c1ccc2c(c1)OCCO2)NC1CCCc2ccccc21 (stereo unspecified)	none
Cc1ccnc(NCc2ccc(Br)cc2)c1	none
CCCCCOc1ccc(Br)cc1CSC(=N)N	D1 agonist 30
N#CCSc1nc2c(cc1C#N)CCCC2	D1 antag -32
O=C(Nc1ccc(F)cc1)C1CC(=O)n2ncnc2N1 (stereo unspecified)	none
CCc1ccc(NC(=O)c2sc3nc(C)cc(C)c3c2NC(=O)c2ccccc2OC)cc1	TRHR enhancer 40
NC(=O)C1CCN(c2nc(-c3ccccc3-c3ccccc3)cs2)CC1	none
COc1cccc2c(=O)cn[nH]c12	D1 antag -52
COc1cc2c(cc1OC)-c1cc(Nc3cccc(C)c3)nc(=O)n1CC2	none
COc1ccccc1Nc1c2c(nc3ccc(NC(=O)c4cccc(F)c4)cc13)CCCC2	none
CN1C2CCC1CC(NS(=O)(=O)c1cc(Cl)c(Cl)cc1Cl)C2 (stereo unspecified)	none
COc1ccc(C(=O)Nc2ccc(NC(=O)c3cccs3)cn2)cc1	D1 antag -34.8
CC(C)CNS(=O)(=O)c1ccc(CCC(=O)N2CCN(c3ccc(F)cc3)CC2)cc1	D1 antag -32
O=C(O)C1CCCCC1C(=O)Nc1ccc(F)c(F)c1 (stereo unspecified)	none
c1ccc(CCCN2CCN(c3ccccc3)CC2)cc1	none
COc1ccccc1-c1sc2cc3c(cc2c1-c1ccc2c(c1)OCO2)OCO3	none (no result: D1 antag)
Cc1ccc(N=Nc2ccc(O)c3ncccc23)cc1C	D1 agonist 36.2
CCC1CN(C(=O)NCc2ccc(F)cc2)c2cc(Cl)ccc2O1 (stereo unspecified)	none
COCCCN(C(=O)c1ccco1)c1nc(-c2ccc(OC)cc2)cs1	none
O=[N+]([O-])c1ccc(O)c(/C=N/NC(=S)Nc2ccc(Cl)cc2Cl)c1	D1 antag -40
O=C(Nc1ccccc1)c1nnsc1S(=O)c1ccc(Cl)cc1 (stereo unspecified)	D1 antag -41
COc1ccc(CNCCC(c2ccc3c(c2)OCO3)c2ccccc2OC)cc1 (stereo unspecified)	D1 agonist 79.5
CCCN(CCC)CCNS(=O)(=O)c1ccc2c(c1)oc(=O)n2C	none
CCCC(O)(CCN1CCCCC1)c1ccc(OCC)cc1 (stereo unspecified)	none
Cc1ccc(-n2ncc3c(NCCc4ccccc4)ncnc32)cc1C	D1 antag -59
Cc1c(C(=O)O)oc2ccc(S(=O)(=O)N(CC(C)C)CC(C)C)cc12	none
Cc1cc(C(=O)CN2C(=O)NC(C)(CC(C)C)C2=O)c(C)n1-c1ccc2c(c1)OCO2 (stereo unspecified)	D1 antag -46
CCn1cc(C(=O)N(C)c2cc(C)ccc2C)c2cc(OC)c(OC)cc2c1=O	D1 antag -34.0
CCN(CC)S(=O)(=O)c1ccc(C(=O)NNC(=O)c2cccs2)cc1	D1 antag -42.3

Bioassay records (PubChem BioAssay)
